Assay results reported in PubChem BioAssay (Tox21).
A number with no mark means an inactive call. Activity calls are given as the source filed them. The call rests on the fitted dose curve; in most records, active means well fitted curve in the direction sought with a large enough effect in the repeat runs; inconclusive means weak or mixed curves; inactive means flat fitted curve, though single readings scatter.

Assay: qHTS assay to test for compound auto fluorescence at 590 nm (red) in HepG2 cells (AID 720674)
Settings: HepG2 autofluorescence, red 540/590 nm, 1 h; series mostly up to 91.3 µM; fluorescence, relative to Rose Bengal: at the top concentration
From the text: U.S. Tox21 Program National Center for Advancing Translational Sciences [NCATS] NIH Chemical Genomics Center [NCGC] U.S. Environmental Protection Agency [EPA] National Institutes of Environmental Health Sciences [NIEHS] National Toxicology Program [NTP] U.S. Food and Drug Administration [FDA] Tox21 Assay Overview: Compound auto fluorescence often interferes with screening of the compound library against various biological targets and signaling pathways. Some of these compounds may have fluorophoric properties. Such properties may interfere with the assay outputs resulting in false positives and/or negatives. To decrease such complications and ensure the compound activities are relevant in terms of biological response, the Tox21 10K compound library was screened for auto fluorescence. From the fluorophores used as reporter signals in our screening assays, the auto fluorescence equivalencies of compounds against three fluorophores have been evaluated: Triamterene, Fluorescein and Rose Bengal sodium for blue, green and red fluorescence, respectively. The fluorescence intensities were measured using Excitation/Emission wavelengths at 405/460nm, 485/535nm and 540/590nm for blue, green and red labels, respectively. This assay includes the red fluorescence data.
Tox21 Assay Protocol Summary: 2,000 HepG2 cells in 5 uL of culture medium (MEM containing 10% FBS) per well were dispensed into black wall/clear bottom 1536-well plates using a Multidrop Combi Dispenser (ThermoFisher Scientific, Waltham, MA). The assay plates were incubated overnight at 37 C to allow cell attachment to the well bottom, followed by the transfer of 23 nL compound or DMSO vehicle by a pintool work station (Kalypsys , San Diego, CA). After the assay plates were incubated for 1 hr at 37 C and 5% CO2, fluorescence intensities in the assay plates were measured by an Envision (PerkinElmer, Shelton, CT) plate reader using three labels for measuring blue, green and red fluorescence at […] 460, 535 and 590 nm respectively.
On the % scale 0 is the no-effect control and ±100 the full control effect.

SMILES | fluorescence, relative to Rose Bengal | outcome
Cc1c(C)c2c(c(C)c1OC(=O)CCC(=O)OCCO)CC[C@@](C)(CCC[C@H](C)CCC[C@H](C)CCCC(C)C)O2 | 0.174% [at 46 µM] | –
COC(=O)C1=C(C)NC(C)=C(C(=O)O[C@@H]2CCCN(Cc3ccccc3)C2)[C@@H]1c1cccc([N+](=O)[O-])c1 | -0.392% [at 46 µM] | –
NNC(=O)CP(=O)(c1ccccc1)c1ccccc1 | 0.0319% [at 46 µM] | –
O=C(O)CCC(=O)C(=O)O | – | inactive
Brc1cc(Br)c(Oc2cc(Br)c(Br)cc2Br)cc1Br | -0.0866% [at 46 µM] | –
NCCNCCO | 0.0506% [at 95.7 µM] | –
CC=C(Cl)Cl | 0.129% | –
Clc1cc(Cl)nc(Cl)n1 | 0.0777% [at 95.7 µM] | –
CCOc1ccc(Cc2nccc3cc(OCC)c(OCC)cc23)cc1OCC | 0.4% [at 18.6 µM] | –
Cc1ccc(C(C)(C)O)cc1 | -0.169% | –
O=C(O)CCc1nc(-c2ccccc2)c(-c2ccccc2)o1 | -0.0425% [at 46 µM] | –
CO/N=C(/C(=O)N[C@@H]1C(=O)N2C(C(=O)O)=C(COC(N)=O)CS[C@H]12)c1ccco1 | – | inactive
N#CCc1ccc(Cl)cc1Cl | -0.0329% | –
C=C(C)C(=O)OCCOCCOC(=O)C(=C)C | -0.0009% | –
COC(=O)CCS | 0.183% | –
CC1(C)[C@H](C(=O)O)N2C(=O)C[C@H]2S1(=O)=O | -0.0374% [at 46 µM] | –
NC1[C@H]2CN(c3nc4c(cc3F)c(=O)c(C(=O)O)cn4-c3ccc(F)cc3F)C[C@@H]12 (stereo not given in full) | 0.232% [at 46 µM] | –
O=C1c2ccccc2C(=O)C1(O)O | 0.0853% | –
CCCC(C(=O)OCCN(CC)CC)(c1ccccc1)c1ccccc1 | -0.0357% [at 46 µM] | –
CC1CC(OC(=O)C(O)c2ccccc2)CC(C)(C)N1C (stereo not given) | – | inactive

SMILES | fluorescence, relative to Rose Bengal | outcome
CCCCCCCCCCCCCCN(CCO)CCO | -0.56% | –
CCCCCCC(C)(C)C(=O)O | -0.32% | –
CC(C)C[C@H](NC(=O)[C@H](CCc1ccccc1)NC(=O)CN1CCOCC1)C(=O)N[C@@H](Cc1ccccc1)C(=O)N[C@@H](CC(C)C)C(=O)[C@@]1(C)CO1 | -0.0172% [at 46 µM] | –
O=[N+]([O-])c1cc(C2CCCCC2)c(O)c([N+](=O)[O-])c1 | 0.0499% | –
COc1ccccc1N1CCN(CCCCNC(=O)c2ccc(-c3ccc(C(C)=O)cc3)cc2)CC1 | 0.159% [at 46 µM] | –
Nc1cccc2c1CN(C1CCC(=O)NC1=O)C2=O (stereo not given) | -0.298% [at 46 µM] | –
CCCCCCCCCCC(=O)O | 0.0868% [at 95.7 µM] | –
CN1CCCN=C1COC(=O)C(O)(c1ccccc1)C1CCCCC1 (stereo not given) | 0.407% [at 46 µM] | –
CN1C[C@H](C(=O)N[C@]2(C)O[C@@]3(O)[C@@H]4CCCN4C(=O)[C@H](Cc4ccccc4)N3C2=O)C[C@@H]2c3cccc4[nH]cc(c34)C[C@H]21 | 0.272% [at 46 µM] | –
CCc1ccccc1 | 0.201% | –
COc1ccccc1Oc1c(NS(=O)(=O)c2ccc(C(C)(C)C)cc2)nc(-c2ncccn2)nc1OCCO | 0.691% [at 46 µM] | –
FC(F)(F)c1ccccc1Cl | 0.0532% [at 95.7 µM] | –
C[C@@]12CCC[C@H]1[C@@H]1CC[C@H]3C[C@@H](O)CC[C@]3(C)[C@H]1CC2 | 0.0688% [at 46 µM] | –
Cc1cscn1 | 0.0413% | –
CCCCCCCCN | 0.0125% | –
C(=C\c1ccccc1)/c1ccccc1 | -0.0602% [at 95.7 µM] | –
COc1cc(N)c(Cl)cc1C(=O)NC1CCN(CCCOc2ccc(F)cc2)CC1OC (stereo not given) | 0.956% [at 18.6 µM] | –
CCOC(=O)c1ccc(OCCN2C[C@H](O)[C@@H](O)[C@H](O)[C@H]2CO)cc1 | -0.0423% [at 46 µM] | –
CCC(OCCCOC)OC(C)=O (stereo not given) | 0.107% [at 95.7 µM] | –
CC(C)(c1ccccc1)c1ccccc1 | 0.0449% | –
